Laboratory results taken from PubChem BioAssay (Tox21).
Results filed as inconclusive are left out. Where a call stands in place of a potency, no number is given. Activity calls are given as the source filed them. Calls follow the shape of the dose curve; as a rule, active = well fitted cell-killing curve with a large enough effect in the repeat runs; inconclusive = weak or mixed curves, or effect the other way; inactive = flat fitted curve, though single readings scatter.

experiment: qHTS assay to identify small molecule agonists of the constitutive androstane receptor (CAR) signaling pathway - cell viability counter screen (AID 1224836); settings: HepG2-CYP2B6-hCAR viability, CellTiter-Fluor, 23 h, PK11195 added to every well; series mostly up to 92.4 µM; also: nearly all actives have a fitted effect of over 45% in size
From the text: U.S. Tox21 Program National Center for Advancing Translational Sciences [NCATS] NIH Chemical Genomics Center [NCGC] U.S. Environmental Protection Agency [EPA] National Institutes of Environmental Health Sciences [NIEHS] National Toxicology Program [NTP] U.S. Food and Drug Administration [FDA] Tox21 Assay Overview: The constitutive androstane receptor (CAR) is a nuclear receptor which regulates multiple drug metabolizing enzymes (DMEs) and transporters. Activating CAR will generally increase the transcription and subsequent translation of CYP2B6 and CYP3A4. These two DMEs represent about 50% of the drug metabolizing potential in the body. […] Recently, there have also been studies performed indicating CARs role in energy metabolism and cancer therapy. Therefore, inducing CARs activity could have a potential effect on diabetes and cancer. Identifying environmental toxins and compounds which modulate CAR, through the use of the Tox21 10K compound collection, will be an important step in determining the toxicity and potential therapeutic effects these factors will have on the human body. To differentiate true CAR agonists from cytotoxic substances, the assay is multiplexed with a cell viability assay.
Tox21 Assay Protocol Summary: A double-stable (hCAR and CYP2B6-2.2kb) transfected cell line, derived from human hepatoma (HepG2) cells, was utilized for the duration of the quantitative high-throughput screens. The HepG2-CYP2B6-hCAR cells were dispensed at 2500 cells/4 uL/well in 1536-well white solid bottom plates using a Multidrop Combi. After the assay plates were incubated at 37 C/5% CO2 for 4 hrs, 23 nL of compounds at 15 concentrations (from 5-48 columns) or positive control (from 1 to 4 columns) were transferred to the assay plates using a Pintool station. One uL of PK11195 (final concentration = 0.75 uM) was added, using a Flying Reagent Dispenser, inside each well. After a 23 hr incubation period at 37 C/5% CO2, 1 uL of CellTiter-Fluor reagent was added into each well of the assay plates using a Flying Reagent Dispenser. The fluorescence intensity in the plates was then measured using a ViewLux plate reader.
Potency is read from the fitted curve at half-maximal effect.

SMILES | Potency | viability change, negative = cytotoxic
Nc1cc([N+](=O)[O-])cc(Cl)c1O | inactive | –
C=C1C(CCl)(CCl)C2(Cl)C(Cl)C(Cl)C1(Cl)C2(Cl)Cl (stereo not given) | inactive | –
Cc1cccc(C)c1C | inactive | –
Cc1c[nH]c(=O)[nH]c1=O | inactive | –
O=C1CCC/C=C\CCCCCCCCCC1 | inactive | –
CSc1nnc(C(C)(C)C)c(=O)[nH]1 | inactive | –
NC(=O)c1ccccc1Cl | inactive | –
COC(=O)c1ccc([N+](=O)[O-])cc1 | inactive | –
CCc1cccc(C)c1N(C(=O)CS(=O)(=O)O)C(C)COC (stereo not given) | inactive | –
CCc1c(C)cc(N)c(CC)c1N | inactive | –
O=C(NCc1ncc(C(F)(F)F)cc1Cl)c1c(Cl)cccc1Cl | inactive | –
COCCC(=O)OC | inactive | –
C1CCSC1 | inactive | –
Cc1ccc2nc(-c3ccc(N)cc3)sc2c1S(=O)(=O)O | inactive | –
Nc1ccc(Oc2cccc(Oc3ccc(N)cc3)c2)cc1 | inactive | –
CCOC=C(C(=O)OCC)C(=O)OCC | inactive | –
NC(=O)C1CO1 (stereo not given) | inactive | –
C=C(C)C1CCC(C)CC1O (stereo not given) | inactive | –
CCCCCCCCCCCCS(=O)(=O)Cl | – | 14.3% [at 19 µM] (inactive)
CC1(C)[C@H](C(=O)OCc2cccc(Oc3ccccc3)c2)[C@@H]1C=C(Cl)Cl | inactive | –

SMILES | Potency | viability change, negative = cytotoxic
[Cl][Dy]([Cl])[Cl] | inactive | –
CCCCCc1ccc(O)cc1 | inactive | –
CC(C)C(=O)C(C)C | inactive | –
Oc1ccc(Cl)cc1C1CCCC1 | inactive | –
CC(C)(C)C1=CC(=O)C(C(C)(C)C)=CC1=O | inactive | –
CCOC(=O)OC(=O)OCC | inactive | –
CC1=CC[C@@H](C(C)(C)O)CC1 | inactive | –
CC(CC(C)(C)C)CC(C)(C)CC(C)(C)C (stereo not given) | inactive | –
CN[C@H]1CC[C@@H](c2ccc(Cl)c(Cl)c2)c2ccc(S(N)(=O)=O)cc21 | 61.1 µM (active) | –
Cc1ccc(C2OC[C@@H]3OC(c4ccc(C)cc4)O[C@H]([C@H](O)CO)[C@@H]3O2)cc1 (stereo not given in full) | inactive | –
c1ccc(-c2ccc(C(c3ccccc3)n3ccnc3)cc2)cc1 (stereo not given) | inactive | –
CCCCCCCCCCCCN1CCCC1=O | inactive | –
Cc1ccc2n[nH]nc2c1 | inactive | –
CC/C=C(\C)C=O | inactive | –
C=COCCCC | inactive | –
C=Cc1ccncc1 | inactive | –
CCOc1ccc([N+](=O)[O-])cc1 | inactive | –
O=C(Nc1ccccc1)c1cc(Cl)ccc1O | 24.3 µM (active) | –
CSc1ccc(O)cc1C | inactive | –
CC1(C)[C@H]2CC[C@]1(C)C(=O)C2 | inactive | –
